Out of some 63,000 compounds screened, about 1,100 (1.7%) were called active. This is one part of a sample in which actives are shown more often than they occur. Potency and affinity values are given separately. Unmarked numbers belong to inactive results. No stated cut-off is given here; in the data, active means cytotoxicity above about 50%; inactive means the rest.

The values that follow come from PubChem BioAssay AID430 (Sanford-Burnham Center for Chemical Genomics, 2006).

The assay can be described thus: cytotoxicity in HPDE-C7 cells, cell-based, fluorescence, HTS (AID 430).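 Further: cells exposed to compound for 48 hours before viability readout; 0% = vehicle and 100% = reference cytotoxic drug.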 Conditions: HPDE-C7 pancreatic duct cells viability, at 10 µM, active compounds read high.
With `CCOC(=O)Cc1nnc2c(Nc3ccc(C)cc3)nc3nonc3n12`, the cytotoxicity was -35.8%.
To `COCC(C)NC(=O)c1cc(-c2cccc(OC)c2)on1` (centres undefined) belongs -3.6%; to `CCCc1cc(C(=O)Cc2ccc(C(=O)OCC)o2)c(O)cc1O`, 24%.
For `COc1ccc(-c2nnc(NC(=O)c3ccc(S(=O)(=O)N4COCC4(C)C)cc3)o2)cc1`, the cytotoxicity was 28.7%.
Take `c1ccc(Nc2ncnc3c2oc2ccccc23)cc1`: the cytotoxicity was -9.3%.
For `CCCS(=O)(=O)N1CCC(C(=O)NCc2ccccc2Cl)CC1`, the cytotoxicity is -9.6%.
Consider `CC(=O)Nc1ccc(NC(=O)c2c(C)nc3ccccn23)cc1`, for which the cytotoxicity is 6.8%.
As for `CCOC(=O)c1c(CNCCN(CC)CC)n(C)c2cc(Br)c(OC)cc12`, the figure is 57.3% (active).
As for `CCN1CCN(C(=O)C2CCN(Cc3nc(-c4cccc(Cl)c4)oc3C)CC2)CC1`, the cytotoxicity was 9.2%.
To `CCCOCCOC(=O)C1=C(C)NC(=O)NC1c1cc(Cl)c(O)c(OC)c1` (centres undefined) belongs -9.1%.
Consider `COc1ccccc1-c1cc(C(=O)Nc2c(F)cc(F)cc2Br)no1`, for which the cytotoxicity is -10.6%.
To `COc1ccc2cc(CN(Cc3ccco3)C(c3nnnn3C3CCCCC3)C(C)C)c(=O)[nH]c2c1` (centres undefined) belongs -35.5%; to `Cc1c2c(nc3nc4ccccc4n13)CC(C)(C)CC2=O`, 0.8%; to `O=C(Nc1ccc2snnc2c1)N1CCN(c2ccccc2)CC1`, -24.9%.
For the compound `CCCCN(C(=O)NC(=O)Nc1ccccc1OC)S(C)(=O)=O`, the cytotoxicity is -3.1%.
As for `Nc1c(Nc2ccccc2)c2ccccc2oc1=O`, the figure is -3.7%; as for `COc1ccc(OC)c(C2=Nn3c(nnc3-c3cc(OC)c(OC)c(OC)c3)SC2)c1`, 4.4%.
To `COc1cc(C2c3c(n[nH]c3C)C(=O)N2c2ccc(C)cc2)ccc1O` (centres undefined) belongs 53.1% (active).
In the case of `COc1ccc(CC(NC(C)=O)C(=O)N2CCN(C(=O)Nc3ccc(Cl)cc3)CC2)cc1OC` (centres undefined), the cytotoxicity was 4.9%.
As for `CCN(c1cccc(C(F)(F)F)c1)S(=O)(=O)c1ccc2c(c1)CCN2C(=O)C1CC1`, the figure is -11.3%; as for `O=c1[nH]cnc2scc(-c3ccc(F)cc3)c12`, -4.9%; as for `O=C(COc1ccc(-c2nnco2)cc1)N1CCN(S(=O)(=O)c2ccc3ccccc3c2)CC1`, -10.1%.
Take `CCOC(=O)N1CCN(C(=O)c2ccc3c(c2)sc2nc(-c4ccc(OC)cc4)cn23)CC1`: the cytotoxicity was 12.1%.
To `CC[C@H](C)C(=O)O[C@H]1C[C@@H](C)C=C2C=C[C@H](C)[C@H](CC[C@@H]3C[C@@H](O)CC(=O)O3)[C@H]21` belongs 57.6% (active); to `O=C1CSC(c2ccccc2F)N1c1cc(Cl)ccc1O` (centres undefined), 9.2%.
As to `Cc1ccc(NC(=O)CSc2nnc(Cn3c(=O)sc4ccccc43)n2C)cc1Cl`, the cytotoxicity was -0.9%.
To `Clc1ccc2nc(CN3CCCc4ccccc43)cn2c1` belongs 23.1%.
With `Cc1cc(N2C(=O)C3C4C=CC(C4)C3C2=O)no1` (centres undefined), the cytotoxicity was -1%.
As for `CCC1CCCCN1C(=O)COC(=O)c1ccc(S(=O)(=O)N2CCOCC2)cc1` (centres undefined), the figure is -5%.
On to `Cn1c(OCc2cccnc2)nc2c1c(=O)n(Cc1ccc(Br)cc1)c(=O)n2C`, for which the cytotoxicity is 50.4% (active).
Take `COC(=O)C1=C(C)NC(C)=C(C(=O)OC)C1c1cc2cc(C)ccc2[nH]c1=O`: the cytotoxicity is 2.9%.
To `c1ccc(-c2nc(N3CCCCCC3)nc(-n3ccnc3)n2)cc1` belongs -19.9%; to `O=C(O)c1ccc(Cl)c(S(=O)(=O)NCc2ccco2)c1`, -12.1%; to `Cc1cc(=O)[nH]c2ccccc12`, -2.8%.
To `N=c1c2c(n(Cc3ccc(Cl)c(Cl)c3)c3c1CCC3)CCCC2` belongs 63.8% (active).
With `O=c1[nH]c(-c2ccc(Cl)cc2)nc2c1cnn2-c1ccccc1`, the cytotoxicity is 3.6%.
Take `O=C(NCC1CCCO1)C1CC(=O)N(c2ccc(F)c(Cl)c2)C1` (centres undefined): the cytotoxicity is 3.4%.
To `C=C(C)COc1ccc(-c2[nH]ncc2Oc2ccccc2OCC)c(O)c1` belongs 86% (active).
Take `COC(=O)C1=C(C)N(CC2CCCO2)C(=O)C1` (centres undefined): the cytotoxicity was 6%.
As for `CC(=O)c1cccc(NC(=O)C=C(C)C)c1`, the figure is 5.6%.
To `CCOP(=O)(c1ccc(N(C)C)cc1)C(O)c1cc(OC)c(OC)c(OC)c1` (centres undefined) belongs 5.9%.
Regarding `COC(=O)c1cc(=O)n(Cc2ccc3c(c2)OCO3)c(=Nc2ccccc2)s1`, the cytotoxicity is 34.9%.
As for `O=C(CCC1CCCC1)N1CCN(C(=O)COc2ccccc2)CC1`, the cytotoxicity is 8.2%.
Consider `CC(=O)Nc1c2c3c(cccc3n(C)c1=O)C(=O)c1ccccc1-2`, for which the cytotoxicity was -6.7%.
As for `CCN(CC)c1ccc2c(c1)C(=O)N(C)C2=O`, the figure is 11.6%; as for `CCOc1cc(/C=N/n2cnnc2)ccc1OCC(=O)Nc1ccccc1OC`, 7.2%.
Regarding `COc1ccccc1Cn1c(=O)c2ccccc2n2c(SCC(=O)N3CCCCC3)nnc12`, the cytotoxicity is -4.5%.
In the case of `Cc1nc(NC(=O)c2ccccc2)sc1-c1csc(NCc2ccco2)n1`, the cytotoxicity was 63.4% (active).
On to `Cc1onc(-c2ccccc2)c1C(=O)Nc1ccccc1N1CCOCC1`, for which the cytotoxicity is 4.9%.
Take `CCCCn1nc(NC(=O)c2cccs2)c2cc3cc(OC)ccc3nc21`: the cytotoxicity is 28.9%.
To `Cc1cccc(OCCc2nnc(N)s2)c1C` belongs -15.8%.
Consider `O=C(Nc1ccc2nc(-c3ccc(Br)o3)[nH]c2c1)c1cccs1`, for which the cytotoxicity was 53.5% (active).
To `COc1ccc(N2CCN(c3nc4c(c(=O)[nH]c(=O)n4C)n3CCCc3ccccc3)CC2)cc1` belongs -7.6%.
To `C=CCn1c(N)cc(=O)nc1SCC(=O)Nc1ccccc1` belongs -16%; to `Cc1ccc(-n2ncc3c(N4CCCC4)ncnc32)c(C)c1`, -2.3%; to `Cc1cc(-n2c(SCCC#N)nnc2-c2cccnc2)ccc1Cl`, -25%.
To `O=C1c2oc3ccccc3c(=O)c2C(c2cccc(O)c2)N1CCCN1CCOCC1` (centres undefined) belongs -13.7%; to `COc1ccc(OC)c(Nc2cc(-c3ccccc3)nc(N)n2)c1`, 68.5% (active); to `O=C(O)CCC1COc2ccccc2O1` (centres undefined), -3.3%.
As to `Cc1ccc(C(=O)NC(Cc2c[nH]c3ccccc23)C(=O)O)o1` (centres undefined), the cytotoxicity is -0.1%.
Regarding `CCCCNC(=O)c1c(N)n(/N=C/c2ccccn2)c2nc3ccccc3nc12`, the cytotoxicity is 50.5% (active).
To `O=S(=O)(/C=C/c1ccccc1)n1cnc2ccccc21` belongs 22.4%; to `COCCn1c(SCC(=O)OCc2ccccc2)nc2c1c(=O)[nH]c(=O)n2C`, -3.3%; to `O=C1[C@H]2[C@@H](C(=O)N1c1cc(Cl)cc(Cl)c1)[C@]1(C(=O)Nc3ccccc31)N1CCC[C@@H]21`, -1.8%.
To `COc1ccc(C2(CNC(=O)c3ccc(Br)o3)CCOCC2)cc1` belongs -0.2%.
As for `O=c1[nH]c2ccc(Cl)cc2c(-c2ccccc2)c1N1CCOCC1`, the figure is 0.9%.
Consider `O=C(O)COc1ccc2nsnc2c1Cl`, for which the cytotoxicity was -25.1%.
To `CCOC(=O)c1ccc(Oc2nc(SC)nc(N(C)C)n2)cc1` belongs -23.6%; to `COc1ccc(NC(=O)CSc2nc3ccccc3c(=O)n2-c2ccc3c(c2)OCO3)c(OC)c1`, 33.6%.
As to `COc1ccccc1N1CCN(C(=O)C2CC=CCC2C(=O)O)CC1` (centres undefined), the cytotoxicity was 9.5%.
As for `CCn1ncc(C2=NOC(C(=O)Nc3cccnc3)C2)c1C` (centres undefined), the figure is -4.8%; as for `COc1ccc(CCNC(=O)CSc2nnnn2Cc2ccc3c(c2)OCO3)cc1OC`, -16.4%.
As to `Cc1ccc(S(=O)(=O)N2CCN(C(=O)COC(=O)COc3ccccc3)CC2)cc1`, the cytotoxicity is 7.4%.
To `CSc1nc(N2CCN(CCO)CC2)c2sc3nc(-c4ccco4)c4c(c3c2n1)CCC4` belongs -8.6%; to `COc1ccc(C(O)c2coc3ccc(O)c(CN(C)C)c23)cc1` (centres undefined), 8.4%; to `COC(=O)c1ccccc1NC(=O)Cn1c(-c2nonc2N)nc2ccccc21`, 47%.
Consider `COc1ccc(C(=O)Nc2nc3ccccc3[nH]2)cc1OC`, for which the cytotoxicity was -5.6%.
For the compound `COC(=O)Nc1nc2ccc(C(=O)c3ccccc3)cc2[nH]1`, the cytotoxicity was 69.2% (active).
Take `Cn1c(=O)c2c(ncn2CC(=O)N2CCCc3ccccc32)n(C)c1=O`: the cytotoxicity is -15.8%.
As for `Cc1ccc(-n2c3c(cc(C(=O)Nc4cccc(C)n4)c2=O)C(=O)CCC3)cc1`, the cytotoxicity is -27.7%.
As for `CCOC(=O)Nc1ccc(S(=O)(=O)Nn2cnnc2)cc1`, the figure is -3.3%; as for `CC(C)c1ccc2c(c1)C(=O)NC(C)(C)C2`, 1.8%.
As for `COc1ccc(NC(=O)Cn2cnc3c(cnn3-c3ccc(C)c(C)c3)c2=O)c(OC)c1`, the figure is -1.2%.
To `Cn1c(CNc2ccc(Cl)cc2)nc2ccccc21` belongs -13%.
As to `O=S(=O)(Nc1cccc2cccnc12)c1ccc(S(=O)(=O)N2CCCC2)cc1`, the cytotoxicity was 57.1% (active).
To `CCCSc1nc(C)cc(=O)[nH]1` belongs 1.4%; to `Cc1ccccc1-c1nn2c(-c3ccccc3)nnc2s1`, -0.8%.
To `CCOC(=O)Cn1nc(-c2ccc(Cl)cc2)cc1N` belongs 10.3%.
As for `COc1ccc(-c2nc(N)nc(C)c2Oc2ccccc2Br)c(O)c1`, the figure is 87.7% (active); as for `CCCCn1c(-c2nonc2NC(=O)c2ccccc2Cl)nc2ccccc21`, 69.4% (active); as for `Clc1c(CSc2nc3ccccc3o2)nc2sccn12`, 13.8%.
For `Oc1ccc(Br)cc1-c1cc(-c2ccccc2F)[nH]n1`, the cytotoxicity is 12.4%.
With `NC(=O)c1ccccc1NS(=O)(=O)Cc1ccc(Cl)cc1`, the cytotoxicity is 0%.
To `CC(C)(C)n1nc2c(c1NC(=O)c1ccc(Br)cc1)CS(=O)C2` (centres undefined) belongs 0.9%.
